Data published in the supplement of paper PMC5499739.
The full ranking holds about 16,000 sequences; the median of “Z-score” is about -0.37, and the highest 2% start at about 3.2. The full list was thinned out, with the highest values kept by preference.

These sequences were tested on RBM10 RRM1-ZnF (GST-tagged construct) (assay: RNAcompete 7-mer binding Z-score; higher = stronger binding preference).
In short: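 Each heptamer motif was given a one-sided Z-score for enrichment across the probes that contained it. GST-tagged RBM10 constructs (20 pmol) were combined with 1.5 nmol of a designed pool of 241 399 RNAs of up to 41 nt, transcribed from microarray-derived DNA templates. Binding took place in 1 ml Hepes pH 7.8 buffer containing KCl, NaCl, glycerol, DTT, BSA and glutathione Sepharose beads for 30 min at 4°C. After four 2-min washes at 4°C, bound RNA was identified by microarray hybridisation.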

| Sequence | RNAcompete 7-mer binding Z-score |
| --- | --- |
| AGUGGGG | 4.49 |
| AAGGGUA | 4.59 |
| GGAUGUA | 1.7 |
| GGAAGGU | 4.23 |
| GUAGGGG | 4.54 |
| CACCCUC | -0.578 |
| AAGGUAG | 3.69 |
| AGUCGUG | 0.124 |
| UAGGGGA | 3.71 |
| GGGCCGU | 0.53 |
| CGUGGGC | 1.85 |
| CUUCGGC | -0.759 |
| GAUGAGU | 1.06 |
| GGGGAAG | 4.31 |
| UUUUCAU | -0.727 |
| GGUUAGG | 4.59 |
| GGAUGUU | 0.959 |
| UCCAGUU | -0.639 |
| AUGCGUU | -0.405 |
| UAGGAAG | 1.72 |
| CCUCUUA | -0.85 |
| AGGGGAA | 3.57 |
| UGGCUAG | 0.391 |
| GGGAACA | 2.67 |

| Sequence | RNAcompete 7-mer binding Z-score |
| --- | --- |
| GUGUUUA | 0.27 |
| CGAGAAG | 0.495 |
| CUAGGGU | 2.25 |
| CGACGCA | -0.36 |
| CUGGGAA | 1.47 |
| CUUUAUG | -0.763 |
| AGGGCGG | 2.1 |
| UAUAAUA | -0.412 |
| CCUACCU | -0.766 |
| CAUCCGC | -0.847 |
| UGGAAAG | 2.84 |
| AGGAAGA | 1.7 |
| CAGGGGA | 2.99 |
| UCAUUAA | -0.509 |
| UGGAAGG | 4.12 |
| CAGCCUG | -0.513 |
| GGGAUAG | 4 |
| AACGUCA | -0.574 |
| UCGACGA | -0.327 |
| GCCCGCC | -0.132 |
| AUAAAGG | 1.64 |
| AGACAGG | 1.59 |
| GGAACGG | 4.07 |
| AGGUGGA | 3.15 |

| Sequence | RNAcompete 7-mer binding Z-score |
| --- | --- |
| CGACUUC | -0.785 |
| AGGGUGG | 4.42 |
| AGUGGUG | 2.37 |
| GGGGGUG | 4.02 |
| AGGGGUG | 3.85 |
| GGCGGGG | 3.96 |
| GGGUGCA | 2.74 |
| GUUCGGC | -0.0869 |
| ACAUCCC | -0.587 |
| AGGGACG | 2.13 |
| GGGGGCG | 2.47 |
| GAUUGGC | 0.953 |
| GUUUGUG | 0.865 |
| AUGGUGG | 3.82 |
| AAACCUC | -0.802 |
| AGGUGGU | 2.18 |
| CGUAGAG | 0.381 |
| GAGCGGA | 3.98 |
| GAGGGCA | 2.12 |
| GGGAUUG | 3.5 |
| AGAAUGU | 0.235 |
| CGUUUGG | 0.296 |
| UGGGAUG | 3.61 |
| CGGAUGA | 1.15 |

| Sequence | RNAcompete 7-mer binding Z-score |
| --- | --- |
| CUGAGGC | -0.0155 |
| AUAGGUG | 2.64 |
| GCAGGGG | 3.32 |
| CAUAACA | -0.444 |
| GGGGUAC | 2.57 |
| AAUGCGC | -0.428 |
| GGUAGGU | 3.31 |
| AUAAAGU | -0.155 |
| CUCACUU | -0.925 |
| AUAUUAU | -0.402 |
| AGUAGGU | 1.68 |
| UCGGGUG | 2.34 |
| GUUCUGU | -0.431 |
| GGAGGGU | 3.97 |
| AGAGGGU | 2.22 |
| AGGGUCG | 1.41 |
| AACUCUA | -0.854 |
| GGGGUUA | 3.21 |
| GGCGUGC | 0.738 |
| GGAGUUG | 2.64 |
| UAAGGUA | 1.5 |
| AAGUGGG | 3.73 |
| GGGGAGG | 3.64 |
| ACGGGAA | 3.12 |

| Sequence | RNAcompete 7-mer binding Z-score |
| --- | --- |
| GUUACGG | 0.859 |
| GUUUUGG | 1.15 |
| AAGACUC | -0.561 |
| AGGUAAA | 1.82 |
| UGUUAUC | -0.457 |
| CGGGUUG | 2.79 |
| CGUGGUG | 1.52 |
| UACGAGU | -0.155 |
| UCGAGGG | 1.95 |
| CGUAGGG | 1.94 |
| CGGGUGA | 2.66 |
| GGUUUUG | 2.03 |
| CCGAAGC | -0.61 |
| AUUUAAC | -0.561 |
| AAUAGGC | 0.192 |
| CGCCUAA | -0.694 |
| CGGAAGC | 0.283 |
| GCUAACA | -0.399 |
| GGCUCAU | -0.318 |
| UAAUGCA | -0.386 |
| CCGCUCC | -0.474 |
| GAACGGC | 0.693 |
| UUGGGUC | 1.04 |
| AGGUAUG | 2.16 |

| Sequence | RNAcompete 7-mer binding Z-score |
| --- | --- |
| UGGGUAC | 2.69 |
| ACAACCA | -0.464 |
| CGAACAU | -0.503 |
| AAAGGGC | 2.62 |
| CGGCUUG | -0.324 |
| ACAUUGG | 0.553 |
| CUGGCGG | 0.508 |
| GGGUGUA | 3.43 |
| UGAAGGG | 3.82 |
| CACCUUG | -0.516 |
| ACCGUAU | -0.746 |
| UUUGGGG | 2.72 |
| GGAUGAG | 3.4 |
| AGAAGCU | -0.48 |
| AGCGGAC | 1.16 |
| UGAACAC | -0.347 |
| AAUUGCC | -0.626 |
| ACGAGGC | 0.319 |
| GAAGGGU | 4.19 |
| UGGAGGA | 2.87 |
| AGUCCCA | -0.714 |
| AAAAGGU | 2.33 |
| GAAUGGG | 4.76 |
| GGGUAAG | 4.39 |

| Sequence | RNAcompete 7-mer binding Z-score |
| --- | --- |
| GAGGGUG | 3.75 |
| GUUCGAG | -0.00571 |
| UGGGGCU | 2.3 |
| AGGGUAA | 4.13 |
| GGAUGGC | 2.58 |
| AUGCGAG | 0.569 |
| CAAUUAA | -0.633 |
| UGGAGGC | 1.96 |
| CACAAAA | -0.581 |
| GUGAGGG | 3.75 |
| UAAGGGG | 3.27 |
| GGACGUA | 0.833 |
| AGGAUUG | 1.5 |
| AAGGGGU | 4.48 |
| AACCGCG | -0.353 |
| GGUGUGU | 1.7 |
| UUUAGGG | 1.65 |
| UCAUCUG | -0.844 |
| UGGGGUA | 3.56 |
| UUCCGGC | -0.649 |
| UAGGAGG | 2.77 |
| UGACAGG | 2.13 |
| GAAGGUC | 1.25 |
| UGAAGCG | 0.608 |

| Sequence | RNAcompete 7-mer binding Z-score |
| --- | --- |
| GGAAGGA | 4.79 |
| AGGUAGG | 3.53 |
| AACGGGA | 3.45 |
| CAAGGGU | 2.65 |
| GAUCAGA | 0.316 |
| GGGAGGU | 3.68 |
| GGUGGAG | 4.02 |
| UGGGGUG | 4.74 |
| CUGCGGC | 0.0138 |
| UCGGUGA | 0.452 |
| CCAAGAC | -0.646 |
| AUGUCCG | -0.626 |
| GUGGGUA | 3.53 |
| UUUUUAA | -0.652 |
| GGGCGGU | 2.28 |
| UCCAUUA | -0.75 |
| UAUGGAA | 1.22 |
